Sfp PPTase inh: inhibitors of Bacillus subtilis Sfp phosphopantetheinyl transferase | Q9F4F7 | Biochemical Sfp PPTase activity, qHTS | Potency, µM, most hits filed as inhibitors | 310,000 compounds, 3.5% hits;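 also: the enzyme is Sfp with the accession as filed and its product quenches rhodamine fluorescence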
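With Hepes-Na pH 7.6 buffer containing 10 mM MgCl2, Sfp (15 nM) modified BHQ-2-YbbR (12.5 uM) using rhodamine-CoA (5 uM). Two reads 30 minutes apart at 525/598 nm yielded each well's rate.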
Gal4-VP16 FLuc: inhibits Gal4-VP16 luciferase reporter, ROR gamma counter-screen; Drosophila S2 Gal4-VP16 UAS-luciferase, luminescence, 20 h; Potency, µM (doses to about 53.6 µM), actives largely listed as inhibitors; 310,000 compounds, 3.5% hits; AID 2546;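 also: Gal4-VP16 expression switched on by copper sulfate through the metallothionein promoter; nearly all actives have a fitted effect of over 50% in size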
PLK1 PBD block: inhibitors of human PLK1 polo-box domain binding; Plk1 PBD binding of FITC phosphopeptide, fluorescence polarization; P53350; Potency, µM, hits mostly inhibitors; AID 720504; 360,000 compounds, 2.8% hits; also: series mostly up to about 57 µM; nearly all actives have a fitted effect of over 65% in size
RORg inh: inhibitors of mouse ROR gamma transcriptional activity | Drosophila S2 Gal4-RORgamma UAS-luciferase reporter, 20 h | AID 2551 | Potency, µM (top dose mostly 53.6 µM), usual class: inhibitors | 310,000 compounds, 5.4% hits | P51450; also: nearly all actives have a fitted effect of over 60% in size
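Stably transfected Drosophila Schneider cells are the test system, with ROR gamma fused to Gal4 and luciferase under UAS control; luminescence is read after 20 hr of 700 uM copper sulfate induction at ambient temperature.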
ALDH1A1 inh: ALDH1A1 (human) enzyme inhibition | 220,000 compounds, 7.3% hits | AID 1030 | Purified ALDH1A1, NADH fluorescence, propionaldehyde substrate | Potency, µM (titrated, usually from 75.3 µM), most hits filed as inhibitors; active = well fitted inhibition curve with a large enough effect, not every such curve was filed as active; inconclusive = small, poorly fitted or top-dose-only effect, or another doubt; inactive = no such curve, though single readings can be large or run the other way
Target sequence (P00352 whole entry, looked up): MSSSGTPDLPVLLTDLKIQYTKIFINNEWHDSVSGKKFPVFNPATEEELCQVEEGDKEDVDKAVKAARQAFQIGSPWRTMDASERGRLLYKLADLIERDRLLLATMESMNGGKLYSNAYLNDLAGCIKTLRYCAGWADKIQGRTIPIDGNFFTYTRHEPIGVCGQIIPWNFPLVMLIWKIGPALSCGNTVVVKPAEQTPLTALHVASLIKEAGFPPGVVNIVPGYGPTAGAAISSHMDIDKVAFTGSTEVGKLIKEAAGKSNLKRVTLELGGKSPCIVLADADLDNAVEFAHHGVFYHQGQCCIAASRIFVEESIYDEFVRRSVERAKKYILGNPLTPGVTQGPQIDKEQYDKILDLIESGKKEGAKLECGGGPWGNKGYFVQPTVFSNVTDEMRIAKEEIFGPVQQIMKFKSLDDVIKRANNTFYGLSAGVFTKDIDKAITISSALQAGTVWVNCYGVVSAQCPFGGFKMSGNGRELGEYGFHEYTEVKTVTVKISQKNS
Of the large screens only hits and unclear results are named; the others gave an inactive call; ! = not active in a repeat. The list is not random: actives were taken first. Their share in the collection is about 12%. Unless noted, calls follow the shape of the dose curve; as a rule, active = well fitted curve in the direction sought with a large enough effect; inconclusive = small, poorly fitted or top-dose-only effect, or another doubt; inactive = no such curve, though single readings can be large; an effect the other way counts as inactive or inconclusive.

COc1ccc(CCNC(=O)c2ccc(OC)c(OC)c2)cc1OC	none (no result: ALDH1A1 inh)
O=c1c2ccccc2nc(COc2ccccc2)n1/N=C/c1cc([N+](=O)[O-])ccc1O	Gal4-VP16 FLuc 3.98µM, RORg inh 5.01µM, ALDH1A1 inh inconclusive
ON/C=N/C(=S)Nc1ncc(C(F)(F)F)cc1Cl	Gal4-VP16 FLuc inconclusive, RORg inh 1.6µM, ALDH1A1 inh inconclusive
Cc1nn(-c2ccccc2)c(Cl)c1C(=O)NC1CCCCC1	none
CC(=O)NCCNc1nc2cc(-c3cscc3C)sc2c(=O)n1C	none (no result: Sfp PPTase inh, Gal4-VP16 FLuc, RORg inh, ALDH1A1 inh)
COc1ccc(C(=O)Nc2ccccn2)cc1S(=O)(=O)N1CCOCC1	none (no result: ALDH1A1 inh)
Clc1ccc(SCc2cn3ccccc3n2)cc1	RORg inh 8.9µM
COc1cc(CNn2cn[nH]c2=S)ccc1OCC(=O)NC(C)(C)C	none (no result: ALDH1A1 inh)
CN1/C(=C\C=Nc2ccc3ccccc3c2)C(C)(C)c2ccccc21	Gal4-VP16 FLuc 4.5µM, RORg inh 3.2µM, ALDH1A1 inh inconclusive (no result: PLK1 PBD block)
CCOC(=O)[C@]12CCC=C1N(Cc1ccc(Cl)cc1Cl)C(=O)[C@H](CC(=O)N1CCOCC1)C2	none (no result: Sfp PPTase inh, Gal4-VP16 FLuc, RORg inh, ALDH1A1 inh)
CCn1c2ccc(C)cc2c2nnc(NN)nc21	RORg inh 1.6µM, ALDH1A1 inh 25µM
CCOC(=O)OCC1OC(C#Cc2ccccc2)C=CC1OC(=O)OCC (stereo not drawn)	ALDH1A1 inh 3.55µM (no result: PLK1 PBD block)
CC1=C(CC(=O)c2ccc(Cl)cc2)C(=O)c2ccccc2C1=O	Sfp PPTase inh 44.7µM, PLK1 PBD block inconclusive, ALDH1A1 inh 2.51µM
O=C(CSc1cccc2cccc(Cl)c12)NC1=NCCS1	Gal4-VP16 FLuc 11.2µM, PLK1 PBD block inconclusive, RORg inh 10µM
O=c1cnc2cncnc2n1Cc1ccccc1	ALDH1A1 inh 4µM (no result: PLK1 PBD block)
O=S(=O)(c1ccc(Br)cc1Cl)N1CCN(CCO)CC1	none
CC(C)c1[nH]nc2c1C(c1ccco1)C(C#N)=C(N)O2 (stereo not drawn)	ALDH1A1 inh inconclusive
Cc1nc2c(-c3ccc(F)cc3)c(C)nn2c(C)c1CCC(=O)Nc1ccccc1F	Sfp PPTase inh inconclusive (no result: ALDH1A1 inh)
CCOC(=O)c1oc2ccccc2c1CN1CCOCC1	ALDH1A1 inh 11µM
Clc1ccc2ccc3cccnc3c2n1	Gal4-VP16 FLuc inconclusive, RORg inh 12.6µM (no result: ALDH1A1 inh)
C/C(=N\NC(=S)Nc1cc(S(=O)(=O)N2CCOCC2)ccc1Cl)c1ccc(N2CCOCC2)cc1	Gal4-VP16 FLuc 11µM, PLK1 PBD block inconclusive, RORg inh 2.8µM, ALDH1A1 inh inconclusive
NC(=O)c1cnn(Cc2ccc(Cl)cc2)c1N	none
CCOc1ccc(Nc2cc(C)nc(-n3nc(C)cc3C)n2)cc1	Gal4-VP16 FLuc 0.89µM, RORg inh 0.16µM
CC[C@@]1(c2ccccc2)NC(=O)NC1=O	none (no result: PLK1 PBD block, ALDH1A1 inh)
CCCOC(=O)c1ccc(Oc2c(-c3ccc(OC)cc3O)n[nH]c2C)cc1	Gal4-VP16 FLuc inconclusive, RORg inh 7.1µM
CC(C)(C)NC(=O)[C@@H]1CC[C@@H]2[C@@H]3CC[C@@H]4NC(=O)C=C[C@@]4(C)[C@H]3CC[C@]21C	none (no result: PLK1 PBD block)
COc1ccc(Br)c(C=O)c1OS(=O)(=O)c1ccc(C)cc1	none (no result: Sfp PPTase inh, Gal4-VP16 FLuc, RORg inh, ALDH1A1 inh)
NC(=O)C1CCN(C(=O)c2ccc(NS(=O)(=O)/C=C/c3ccccc3)cc2)CC1	none (no result: Sfp PPTase inh, Gal4-VP16 FLuc, RORg inh, ALDH1A1 inh)
Fc1cccc(Cc2c(-c3ccccc3)nc3ccc(Cl)cn23)c1	none (no result: Sfp PPTase inh, Gal4-VP16 FLuc, RORg inh, ALDH1A1 inh)
COc1ccccc1N=Nc1nc(-c2ccccc2)c(-c2ccccc2)[nH]1	Gal4-VP16 FLuc 5.01µM, RORg inh 3.16µM, ALDH1A1 inh 22.4µM
Cc1ccc(S(=O)(=O)N2CCOCC2)cc1C(=O)Nc1nc2ccccc2[nH]1	Gal4-VP16 FLuc 18µM, RORg inh 16µM
CCCCN1C(=O)C(CC(=O)NCC2CCCCC2)CC(C(=O)N2CCOCC2)=C1C (stereo not drawn)	none (no result: Sfp PPTase inh, Gal4-VP16 FLuc, RORg inh, ALDH1A1 inh)
COc1ccccc1NC(=S)N(Cc1ccc(C)cc1)Cc1cccnc1	RORg inh 7.9µM
O=c1c(CCc2ccccc2)nc2cnc(N3CCOCC3)nc2n1Cc1ccc(F)cc1	ALDH1A1 inh inconclusive (no result: PLK1 PBD block)
CN(Cc1ccccn1)C(=O)c1cc(COc2ccc(F)cc2Cl)on1	none (no result: Sfp PPTase inh, Gal4-VP16 FLuc, RORg inh, ALDH1A1 inh)
CCCCCCC(=O)N(O)C1CC(=O)N(c2ccc(Cl)cc2)C1=O (stereo not drawn)	Sfp PPTase inh 25.1µM, Gal4-VP16 FLuc inconclusive, PLK1 PBD block inconclusive, RORg inh inconclusive (no result: ALDH1A1 inh)
COc1cc(CNn2cn[nH]c2=S)cc(Cl)c1OCc1ccccc1	Gal4-VP16 FLuc inconclusive, RORg inh 3.55µM, ALDH1A1 inh inconclusive
COc1ccc(-c2cc(-c3cc(C)ccc3O)[nH]n2)cc1	Gal4-VP16 FLuc inconclusive, RORg inh 4µM
CCCCNC(=O)Nc1nnc(-c2ccccc2)o1	Gal4-VP16 FLuc 5.6µM, RORg inh 4µM, ALDH1A1 inh inconclusive
Cc1ccc(C(=O)Oc2ccc(Cl)c3cccnc23)cc1[N+](=O)[O-]	Gal4-VP16 FLuc 3.5µM, RORg inh 1.6µM
CCC(CC)C(=O)N(C)c1c(C)nc2c(OCc3ccc(Cl)cc3Cl)cccn12	none (no result: Sfp PPTase inh, Gal4-VP16 FLuc, RORg inh, ALDH1A1 inh)

Source: PubChem
